# Measurements as given in PubChem BioAssay.
# The source made the active and inactive calls.
# Columns and labels:
# [1] = tested on: Plasmodium falciparum Sir2 (PF13_0152, Sir2A); test: pfSir2 binders on small-molecule microarrays, primary screen, biochemical, small-molecule microarray, 635 nm fluorescence (AID 1098); conditions: small-molecule microarray binding, fluorescence 635 nm; higher = more signal;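 further: score merges spot fluorescence intensity with its signal-to-noise ratio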
# [2] = small-molecule microarray binders of probe aDKK1, primary screen, biochemical, biotinylated probe, 635/667 nm fluorescence (AID 1099); conditions: higher = more signal;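 further: score merges 667nm spot fluorescence with signal to noise across triplicate slides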
# [3] = small-molecule microarray binders of probe aCHRDL2, primary screen, biochemical, biotinylated probe, 635/667 nm fluorescence (AID 1100); conditions: higher = more signal
# [4] = splicing luciferase reporter signal modulators, primary screen, spliceosome inhibition project, cell-based, HEK293, splice +/- reporter (AID 1101); conditions: luminescence, 24 h, higher = more signal, called active from +8 up or from −8 down;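 further: HEK293 cells carrying a splicing-competent luciferase reporter gene; test concentration not given here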
# [5] = target: Fibroblast growth factor 10 (Homo sapiens) (UniProt O15520); test: FGF10 binders on small-molecule microarrays, primary screen, biochemical, small-molecule microarray, 635 nm fluorescence (AID 1102); conditions: FGF10 binding, fluorescence 635 nm, higher = more signal
# Chain of Fibroblast growth factor 10 (Homo sapiens) (O15520 whole entry, looked up): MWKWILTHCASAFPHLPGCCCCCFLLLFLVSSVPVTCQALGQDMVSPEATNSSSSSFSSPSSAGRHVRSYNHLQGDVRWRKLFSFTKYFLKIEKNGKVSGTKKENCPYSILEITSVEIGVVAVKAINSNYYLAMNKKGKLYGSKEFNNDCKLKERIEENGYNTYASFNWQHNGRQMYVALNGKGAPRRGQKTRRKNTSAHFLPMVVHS
# [6] = tested on: glycogen synthase kinase-3 (GSK3A per assay name; protocol says GSK3B); test: GSK3 binders on small-molecule microarrays, primary screen, biochemical, small-molecule microarray, 635 nm fluorescence, GSK3A (AID 1103); conditions: small-molecule microarray binding, fluorescence 635 nm; higher = more signal; further: the record names both GSK3A and GSK3B
# [7] = target: Epidermal growth factor receptor (Homo sapiens) (UniProt P00533); test: EGFR binders on small-molecule microarrays, primary screen, biochemical, small-molecule microarray, 635 nm fluorescence (AID 1104); conditions: EGFR binding, higher = more signal;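 further: score merges 667 nm emission intensity with spot signal to noise over triplicate slides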
# Chain of Epidermal growth factor receptor (Homo sapiens) (P00533 whole entry, looked up): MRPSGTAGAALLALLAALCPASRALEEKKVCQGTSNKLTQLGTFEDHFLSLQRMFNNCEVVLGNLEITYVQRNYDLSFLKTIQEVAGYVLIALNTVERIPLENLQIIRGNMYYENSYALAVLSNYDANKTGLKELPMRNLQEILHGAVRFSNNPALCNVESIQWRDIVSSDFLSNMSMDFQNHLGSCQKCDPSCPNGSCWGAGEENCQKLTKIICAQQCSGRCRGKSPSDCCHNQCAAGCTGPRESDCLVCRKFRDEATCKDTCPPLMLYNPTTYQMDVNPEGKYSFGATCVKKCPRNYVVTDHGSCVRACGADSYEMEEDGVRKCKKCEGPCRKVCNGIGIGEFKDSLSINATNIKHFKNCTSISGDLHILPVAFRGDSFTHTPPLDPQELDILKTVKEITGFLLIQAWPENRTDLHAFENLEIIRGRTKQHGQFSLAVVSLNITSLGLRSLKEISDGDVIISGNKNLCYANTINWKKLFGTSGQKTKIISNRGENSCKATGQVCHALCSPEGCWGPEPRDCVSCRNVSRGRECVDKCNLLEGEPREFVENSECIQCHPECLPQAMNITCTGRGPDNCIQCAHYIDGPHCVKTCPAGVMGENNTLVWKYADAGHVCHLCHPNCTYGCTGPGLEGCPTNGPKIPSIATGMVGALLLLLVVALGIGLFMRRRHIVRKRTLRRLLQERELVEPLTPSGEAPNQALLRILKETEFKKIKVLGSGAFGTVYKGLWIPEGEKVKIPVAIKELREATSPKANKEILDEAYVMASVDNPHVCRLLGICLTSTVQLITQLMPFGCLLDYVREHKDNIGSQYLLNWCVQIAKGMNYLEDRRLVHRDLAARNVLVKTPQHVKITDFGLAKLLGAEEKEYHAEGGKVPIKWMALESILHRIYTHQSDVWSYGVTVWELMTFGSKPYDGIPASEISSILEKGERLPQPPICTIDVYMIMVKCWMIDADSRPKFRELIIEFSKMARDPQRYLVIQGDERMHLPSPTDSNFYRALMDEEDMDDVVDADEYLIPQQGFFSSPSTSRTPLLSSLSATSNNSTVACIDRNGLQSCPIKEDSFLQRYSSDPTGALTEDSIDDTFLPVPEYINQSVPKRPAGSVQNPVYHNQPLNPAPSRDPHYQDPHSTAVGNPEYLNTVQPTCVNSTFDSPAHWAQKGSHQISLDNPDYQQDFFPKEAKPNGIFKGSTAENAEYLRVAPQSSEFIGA
# [8] = target: Follistatin-related protein 3 (Homo sapiens) (UniProt O95633); test: FSTL3 binders on small-molecule microarrays, primary screen, biochemical, small-molecule microarray, 635 nm fluorescence (AID 1105); conditions: FSTL3 binding, higher = more signal;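 further: score merges emission near 667 nm and signal to noise per printed spot across three slides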
# Chain of Follistatin-related protein 3 (Homo sapiens) (O95633 whole entry, looked up): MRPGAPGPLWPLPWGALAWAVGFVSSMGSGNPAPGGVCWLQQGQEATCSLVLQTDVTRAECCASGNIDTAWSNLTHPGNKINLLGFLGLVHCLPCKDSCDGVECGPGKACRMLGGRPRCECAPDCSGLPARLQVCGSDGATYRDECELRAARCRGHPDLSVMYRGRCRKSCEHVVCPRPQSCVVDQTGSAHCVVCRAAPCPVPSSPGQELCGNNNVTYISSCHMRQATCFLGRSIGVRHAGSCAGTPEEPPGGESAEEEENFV
# [9] = target: Dickkopf-related protein 1 (Homo sapiens) (UniProt O94907); test: DKK1 binders on small-molecule microarrays, primary screen, biochemical, small-molecule microarray, 635 nm fluorescence scan (AID 1106); conditions: DKK1 binding, higher = more signal;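 further: score merges emission near 667 nm with signal to noise over three replicate slides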
# Chain of Dickkopf-related protein 1 (Homo sapiens) (O94907 whole entry, looked up): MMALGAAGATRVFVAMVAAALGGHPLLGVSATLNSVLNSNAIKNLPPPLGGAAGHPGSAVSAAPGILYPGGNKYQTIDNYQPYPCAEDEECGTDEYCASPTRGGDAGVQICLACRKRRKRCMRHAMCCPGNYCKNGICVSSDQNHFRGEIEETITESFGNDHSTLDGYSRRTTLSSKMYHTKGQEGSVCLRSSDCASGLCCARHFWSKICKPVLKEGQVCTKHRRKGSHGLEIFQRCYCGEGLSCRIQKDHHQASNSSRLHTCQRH
# [10] = tested on: Inhibin beta A chain (activin A); test: INHBA (activin A) binders on microarrays, primary screen, biochemical, small-molecule microarray, 635 nm fluorescence scan (AID 1107); conditions: small-molecule microarray binding, higher = more signal;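 further: mouse activin A protein probed at 4.33 µg/mL on printed slides; score merges bound-protein fluorescence near 667 nm with spot signal-to-noise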
# [11] = tested on: Human papillomavirus type 1a protein E7 (residues 44-93); test: HPV1a E7 fragment binders on microarrays, primary screen, biochemical, small-molecule microarray, residues 44-93, 635 nm fluorescence (AID 1108); conditions: small-molecule microarray binding, fluorescence 635 nm; higher = more signal;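 further: E7 fragment applied at 1 µg/mL in TBST for 1 h at 4 C; score combines spot fluorescence with its signal to noise ratio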
# [12] = modulators of HCV replicon luciferase signal, primary screen, HCV replication inhibitor project, Huh7 cells, luciferase reporter (AID 1109); conditions: 48 h, higher = more signal;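 further: huh7 hepatoma cells harbouring a luciferase neomycin HCV replicon reporter; luciferase luminescence as measure of HCV replicon replication; test concentration not given here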
# [13] = target: Left-right determination factor 2 (Homo sapiens) (UniProt O00292); test: LEFTY2 binders on small-molecule microarrays, primary screen, biochemical, small-molecule microarray, 635 nm fluorescence scan (AID 1110); conditions: LEFTY2 binding, higher = more signal
# Chain of Left-right determination factor 2 (Homo sapiens) (O00292 whole entry, looked up): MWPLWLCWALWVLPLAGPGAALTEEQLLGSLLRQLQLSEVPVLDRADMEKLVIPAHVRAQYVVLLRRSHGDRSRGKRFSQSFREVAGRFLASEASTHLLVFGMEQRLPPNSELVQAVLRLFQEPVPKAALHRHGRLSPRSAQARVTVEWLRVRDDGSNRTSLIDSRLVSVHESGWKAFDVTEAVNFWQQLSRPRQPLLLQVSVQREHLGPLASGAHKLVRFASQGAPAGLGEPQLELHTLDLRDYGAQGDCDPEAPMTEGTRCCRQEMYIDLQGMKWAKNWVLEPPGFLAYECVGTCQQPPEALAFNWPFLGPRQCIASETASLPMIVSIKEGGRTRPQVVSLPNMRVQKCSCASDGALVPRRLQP
# [14] = target: Calmodulin-1 (Homo sapiens) (UniProt P0DP23); test: CALM1 binders on microarrays, EGTA buffer, profiling panel, biochemical, small-molecule microarray, Cy5-labelled CALM1 (AID 1111); conditions: Cy5-CALM1 binding fluorescence, higher = more signal;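 further: labelled calmodulin applied in Tris saline Tween buffer holding calcium plus EGTA and DTT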
# [15] = target: Calmodulin-1 (Homo sapiens) (UniProt P0DP23); test: calcium-bound CALM1 binders on microarrays, profiling panel, artefact control for SMM control-protein annotation, biochemical, small-molecule microarray, Cy5-labelled CALM1, plus calcium (AID 1112); conditions: Cy5-CALM1 binding fluorescence, higher = more signal;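 further: score merges spot fluorescence with signal to noise from triplicate slides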
# [16] = small-molecule microarray binders of probe aWnt5a, primary screen, biochemical, biotinylated probe, 635/667 nm fluorescence (AID 1113); conditions: higher = more signal;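 further: score merges 667 nm fluorescence intensity with signal-to-noise per printed feature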
# [17] = small-molecule microarray binders of probe aShh, primary screen, biochemical, biotinylated probe, 635/667 nm fluorescence (AID 1114); conditions: higher = more signal;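 further: probe is biotin-labelled aShh protein from a stem cell growth factor screen; measures binding of labelled protein to compounds printed on the slide; score merges feature fluorescence at 667 nm with signal-to-noise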
# [18] = small-molecule microarray binders of probe aNog, primary screen, biochemical, biotinylated probe, 635/667 nm fluorescence (AID 1115); conditions: higher = more signal;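 further: probe is biotinylated aNog protein used at 0.15 µg/mL for 1 h at 4 C; z-score combines 667 nm fluorescence of each spot with its signal to noise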
# [19] = target: Torsin-1A-interacting protein 1 (Homo sapiens) (UniProt Q5JTV8); test: LAP1 binders from COS7 cell lysate, primary screen, small-molecule microarray, 635/667 nm fluorescence (AID 1116); conditions: COS7-hLAP1 lysate binding, 635 nm fluorescence, higher = more signal
# Chain of Torsin-1A-interacting protein 1 (Homo sapiens) (Q5JTV8 whole entry, looked up): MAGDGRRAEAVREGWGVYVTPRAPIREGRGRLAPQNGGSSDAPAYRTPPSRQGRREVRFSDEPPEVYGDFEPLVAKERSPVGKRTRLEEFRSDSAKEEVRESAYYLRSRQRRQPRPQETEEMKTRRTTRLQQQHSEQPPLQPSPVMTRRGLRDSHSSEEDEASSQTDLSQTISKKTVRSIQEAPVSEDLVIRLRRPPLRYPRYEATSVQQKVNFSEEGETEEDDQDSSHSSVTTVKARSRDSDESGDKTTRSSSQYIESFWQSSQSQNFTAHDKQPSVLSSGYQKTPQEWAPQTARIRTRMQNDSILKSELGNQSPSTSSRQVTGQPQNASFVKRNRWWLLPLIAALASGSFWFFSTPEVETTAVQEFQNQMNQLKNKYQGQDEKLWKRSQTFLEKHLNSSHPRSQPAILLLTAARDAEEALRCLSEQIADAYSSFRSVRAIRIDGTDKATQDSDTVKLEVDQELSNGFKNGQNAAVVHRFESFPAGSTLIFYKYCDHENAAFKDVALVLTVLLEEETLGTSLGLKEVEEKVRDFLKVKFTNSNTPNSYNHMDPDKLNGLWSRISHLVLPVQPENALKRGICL
# [20] = target: Alpha-bungarotoxin (Bungarus multicinctus) (UniProt P60615); test: alpha-bungarotoxin binders on microarray, profiling panel, artefact control for SMM control protein annotation, biochemical, small-molecule microarray, Alexa647 label, 635/667 nm fluorescence (AID 1117); conditions: alpha-BTX-A647 binding fluorescence, higher = more signal
# Chain of Alpha-bungarotoxin (Bungarus multicinctus) (P60615 whole entry, looked up): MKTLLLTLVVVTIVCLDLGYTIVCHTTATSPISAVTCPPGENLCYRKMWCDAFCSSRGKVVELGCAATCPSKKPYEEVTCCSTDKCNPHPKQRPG
Structure (SMILES),composite z-score [1],composite z-score [2],composite z-score [3],z-score [4],composite z-score [5],composite z-score [6],composite z-score [7],composite z-score [8],composite z-score [9],composite z-score [10],composite z-score [11],z-score [12],composite z-score [13],composite z-score [14],composite z-score [15],composite z-score [16],composite z-score [17],composite z-score [18],composite z-score [19],composite z-score [20]
CCCCCC1=C2CNC(CCC)(C(=O)OC)C=C2C(C)C1=O (stereo not given),0.0288,0.719,0.952,2.6 (inactive),0.439,-0.111,-0.576,-0.435,-0.793,1.14,0.514,-0.183,-0.477,1.42,1.27,-0.0125,0.811,1.66,0.997,0.334
COCCCN1C(=O)[C@@]2(c3ccc([N+](=O)[O-])cc3)CC(=O)N(C3CCCCC3)[C@@H]2c2ccc(CO)cc21,0.555,-0.24,-0.319,-0.237 (inactive),0.301,0.237,-0.0732,0.593,0.3,0.717,0.215,-1.4,0.289,-0.463,-1.17,-0.096,-0.223,0.439,0.0951,0.467
COc1cc2c(cc1O)C=[N+](Cc1cccc(OC(F)(F)F)c1)CC2,0.674,-0.084,0.39,-0.663 (inactive),-0.0931,-0.104,0.128,0.534,0.141,0.994,-1.28,-0.556,-0.402,-0.579,-0.149,-0.158,-0.206,-0.294,0.15,0.0656
C=CCOC(=O)[C@@H]1[C@H]2C(=O)O[C@H](c3ccccc3)[C@H](c3ccccc3)N2[C@H](c2ccc(OCCOC(=O)[C@@H]3C[C@@H]4C(=O)N[C@@H](CCCC[N+](C)(C)C)C(=O)N4[C@@H]3c3cccc(OCCO)c3)cc2)[C@@]12C(=O)Nc1ccc(I)cc12,1.09,0.0616,0.0011,-0.874 (inactive),0.591,1.19,0.779,1.25,0.985,0.195,0.741,-2.48,0.692,1.02,0.0416,-0.0512,-0.0146,0.886,0.897,1.59
C=CCC(OC(C)=O)[C@@H]1[C@@H](N(Cc2ccc(-c3cccc(C(F)(F)F)c3)o2)C(=O)c2ccc(-c3ccccc3)cc2)c2cc(OCCCO)ccc2N1C(=O)c1ccc(-c2ccccc2)cc1 (stereo not given in full),-0.285,0.31,0.543,0.196 (inactive),0.269,-0.754,-0.327,0.104,-0.0545,1.32,-0.165,-0.614,-0.15,-0.104,1.35,0.0214,0.275,0.26,-0.228,0.288
O=C1O[C@H](c2ccccc2)[C@H](c2ccccc2)N2[C@H]1[C@@H](C(=O)O)[C@]1(C(=O)Nc3ccc(C#CCCO)cc31)[C@H]2c1ccc(O)cc1,0.218,1.13,1.14,-0.765 (inactive),-0.378,-0.222,-0.289,-0.321,-0.572,1.18,-0.038,0.101,-0.603,0.415,0.869,0.0044,-0.0324,1.08,0.846,0.0639
O=C(O)[C@@]1(CCS(=O)(=O)c2ccccc2)COC(c2ccc(OCCCO)cc2)=N1,0.6,0.458,1.05,0.733 (inactive),0.0185,-0.62,-0.939,-0.928,-1.17,1.19,0.182,-0.615,-0.691,-0.0602,0.24,-0.129,0.0062,-0.463,2.98,0.451
COC(=O)[C@@]1(Cc2ccc(F)cc2)[C@H]2c3cc(C(=O)N4CCCC4)n(Cc4cc(C)n(C)n4)c3C[C@H]2CN1C(=O)c1ccccc1,0.89,1.01,1.4,-3.14 (inactive),0.533,0.775,-0.144,-0.261,-0.449,1.28,0.95,-1.17,-0.857,2.36,1.38,0.143,0.356,2.16,3.13,0.251
COCCOC(=O)N1C(=O)[C@@]2(c3ccccc31)[C@H](c1ccc(O)cc1)N1[C@H](c3ccccc3)[C@H](c3ccccc3)OC(=O)[C@H]1[C@@H]2C(=O)NC[C@H](O)c1ccccc1,1.12,-0.0866,-0.0184,-1.07 (inactive),0.12,0.191,-0.291,-0.195,-0.341,-0.202,0.01,-0.296,0.25,1.34,0.682,-0.0643,0.289,0.35,0.261,0.14
COCCOC(=O)N1C(=O)[C@@]2(c3cc(C#CCCO)ccc31)[C@H](c1ccc(OCCO)cc1)N1[C@H](c3ccccc3)[C@H](c3ccccc3)OC(=O)[C@H]1[C@@H]2C(=O)N1CCN(c2ncccn2)CC1,0.732,-0.104,0.27,0.319 (inactive),1.03,1.31,0.629,1.39,0.783,0.845,1.37,-1.46,0.781,1.33,-0.243,-0.131,-0.0035,-0.483,0.398,0.582
O=C1c2ccccc2[C@](Cc2ccccc2I)(C(=O)NC2CC2)[C@H](c2ccc(CO)cc2)N1Cc1ccccc1,0.701,-0.145,0.693,-0.0921 (inactive),0.409,-0.0685,-0.375,-0.117,-0.112,0.0183,0.742,-0.701,-0.346,0.438,0.0099,-0.101,0.234,0.099,0.711,0.832
